Measurements published in PubChem BioAssay (NCATS).
“And” between values parts separate entries of the source, which are not always exact repeats. Equal values may be shown once. Results filed as inconclusive are left out. The source made the active and inactive calls. Calls come from the whole dose curve; as a rule, active = well fitted curve in the direction sought with a large enough effect; inconclusive = small, poorly fitted or top-dose-only effect, or another doubt; inactive = no such curve, though single readings can be large; an effect the other way counts as inactive or inconclusive.

Key:
[1] = qHTS Assay for Identifying Gametocytocidal Compounds (AID 743244); note: potency is the fitted concentration of half-maximal effect;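 for max response: actives lower the fluorescent signal which means gametocytes are killed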; conditions: P. falciparum 3D7 stage III-V gametocytes, alamarBlue, 72 h; max response: active compounds read low
How it was run: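 Compounds are pinned into medium, gametocytes (stage III–V, 3D7, 20,000 cells/well) added, and plates held 72 h at 37 °C in 5% CO2. AlamarBlue follows for 24 h before fluorescence reading.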

[2] = P-glycoprotein substrates identified in KB-8-5-11 adenocarcinoma cell line, qHTS therapeutic library screen (AID 1346987); note: nearly all actives have a fitted effect of over 65% in size; note: potency is the fitted concentration of half-maximal effect
How it was run: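 P-gp-mediated resistance screen: KB-8-5-11 cells treated 72 h with compounds in dose-response. CellTiter-Glo viability.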

[3] = system: KB-3-1; assay: Cytotoxic Profiling of Annotated Libraries Using Quantitative High-Throughput Screening (AID 1296008); conditions: Five cell lines viability, CellTiter-Glo ATP luminescence, 48-72 h; max response: active compounds read low; note: nearly all actives have a fitted effect of over 60% in size; note: potency is the fitted concentration of half-maximal effect
How it was run: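 Compounds were pin-transferred onto cells and incubated 48 or 72 hr at 37 degree Celsius, 95% humidity. CellTiter-Glo was added, plates sat 10 min at room temperature, then ATP-coupled luminescence was imaged as the viability read-out.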

[4] = system: astro; assay: Drug repurposing screens with cells derived from glioblastoma tumor samples (AID 1345199); conditions: viability, ATP luminescence, 48 h; series mostly up to 45.9 µM; note: nearly all actives have a fitted effect of over 40% in size; note: potency is the fitted concentration of half-maximal effect
How it was run: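 Four patient lines of CD133+ GBM neurospheres were screened at several concentrations; hits were retested in those lines plus three slower-growing GBM lines, using 48-hour treatment and ATP-based viability.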

[5] = molecular target: Glutathione peroxidase 1 (Homo sapiens) (UniProt P07203); assay: Primary qHTS Assay for Inhibitors of Recombinant Selenoprotein Glutathione Peroxidase 1 (GPX1) (AID 1845191); note: nearly all actives have a fitted effect of over 65% in size
Chain of Glutathione peroxidase 1 (Homo sapiens) (P07203 whole entry, looked up): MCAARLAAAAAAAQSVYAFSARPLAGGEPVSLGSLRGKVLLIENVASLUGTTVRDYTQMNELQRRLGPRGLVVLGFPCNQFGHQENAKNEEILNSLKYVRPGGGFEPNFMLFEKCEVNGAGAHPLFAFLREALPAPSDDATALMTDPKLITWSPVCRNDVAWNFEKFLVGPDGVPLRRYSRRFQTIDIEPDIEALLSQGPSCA
How it was run: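 Recombinant GPX1 (10 nM final) was preincubated with compound for 30 min at room temperature, then reacted with 1 mM GSH, 0.5 mM CHP, 0.5 mM NADPH and 100 nM glutathione reductase; NADPH fluorescence (340/450 nm) was read at 0 and 15 min.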

[6] = molecular target: Phospholipid hydroperoxide glutathione peroxidase GPX4 (Homo sapiens) (UniProt P36969); assay: Primary qHTS Assay for Inhibitors of Recombinant Selenoprotein Glutathione Peroxidase 4 (GPX4) (AID 1845192); note: nearly all actives have a fitted effect of over 65% in size
Chain of Phospholipid hydroperoxide glutathione peroxidase GPX4 (Homo sapiens) (P36969 whole entry, looked up): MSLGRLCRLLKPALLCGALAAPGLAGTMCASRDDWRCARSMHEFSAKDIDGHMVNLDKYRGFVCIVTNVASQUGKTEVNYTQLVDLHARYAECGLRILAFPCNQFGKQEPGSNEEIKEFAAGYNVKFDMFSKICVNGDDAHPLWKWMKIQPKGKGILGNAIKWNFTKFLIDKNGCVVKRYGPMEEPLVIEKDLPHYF
How it was run: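 GR-coupled readout: 100 nM GR, 1 mM GSH, 0.5 mM NADPH; NADPH fluorescence (ex 340/em 450 nm) read at t=0 and after 15 min RT. GPX4 200 nM, preincubated 30 min with compound; substrate 0.5 mM CHP.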
% is set by controls: 0 for no effect and ±100 for the full control effect.

CCCCNC(C)(C)[P+](=O)O
inactive: max response [1] -17.6% | Potency [2] | max response [3] 5.36% | Potency [4]

CCOP(=S)(OCC)SCSc1ccc(Cl)cc1
inactive: max response [1] -1.21% | Potency [2] | max response [3] -9.26% | Potency [4]

C[C@H]1[C@H]2Cc3ccc(O)cc3[C@]1(C)CCN2CCc1ccccc1
inactive: max response [3] -3.9%

C[N+](C)(C)CC(=O)[O-]
inactive: max response [1] 14.9% | max response [3] 9.58% | Potency [4]

C[C@@H](N)C(=O)c1ccccc1
inactive: max response [1] -12.7% | Potency [2] | max response [3] 2.24% | Potency [4]

Oc1ccc2c3c1O[C@H]1[C@@H](O)C=C[C@H]4[C@H](C2)NCC[C@@]341
inactive: max response [1] 8.16% | Potency [2] | max response [3] -12.5% | Potency [4]

CNC(C)Cc1ccccc1 (stereo unspecified)
inactive: max response [1] 7.96% | max response [3] -8.49% | Potency [4]

COc1cc(C[C@H](C)N)c(OC)cc1C
inactive: max response [1] -10.7% | Potency [2] | max response [3] -5.3% | Potency [4]

O=C1CN=C(c2ccccc2)c2cc(Cl)ccc2N1
inactive: max response [1] 38.4% | Potency [2] | max response [3] -13.7% | Potency [4]

CN[C@]1(c2ccccc2Cl)CCCCC1=O
inactive: max response [1] 1.48% | Potency [2] | max response [3] -15.2% | Potency [4]

C[C@]12CCC(=O)C[C@@H]1CC[C@@H]1[C@@H]2CC[C@@]2(C)[C@H]1CC[C@]2(C)O
inactive: max response [1] -5.63% | max response [3] -6.75% | Potency [4]

CCOC(=O)C1(c2ccccc2)CCCN(C)CC1 (stereo unspecified)
inactive: max response [1] 9.62% | Potency [2] | Potency [5] | Potency [6] | max response [3] -5.26% | Potency [4]

CN[C@@]1(c2ccccc2Cl)CCCCC1=O
inactive: max response [1] 0.413% | Potency [2] | max response [3] -16.7% | Potency [4]

CCN(CC)/[N+]([O-])=N/O
inactive: max response [3] -8.01% | Potency [4]

CC(N)Cc1ccc2c(c1)OCO2 (stereo unspecified)
inactive: max response [1] -8.54% | Potency [2] | max response [3] -15.3% | Potency [4]

CN1CC[C@@]23CCCC[C@@H]2[C@@H]1Cc1ccc(O)cc13
inactive: max response [1] 4.44% | Potency [2] | max response [3] -20.8% | Potency [4]

COc1ccc(OC)c(C[C@H](C)N)c1
inactive: max response [1] -1.24% | Potency [2] | max response [3] 4.2% | Potency [4]

OCCN(CCO)CCO
inactive: max response [1] 5.27% | Potency [2] | Potency [5] | Potency [6] | max response [3] 0.954% | Potency [4]

CC(C)C[C@H]1C(=O)N2CCC[C@H]2[C@]2(O)O[C@](NC(=O)[C@@H]3C[C@@H]4c5cccc6[nH]cc(c56)C[C@H]4N(C)C3)(C(C)C)C(=O)N12
inactive: Potency [5] | max response [3] -14.2%

O=P1(N(CCCl)CCCl)NC(OO)CCO1 (stereo unspecified)
inactive: max response [1] -1.64% | max response [3] 2.7% | Potency [4]

Oc1cc[c]([Hg][Cl])cc1
active: Potency [1] 3.55 µM and 2.82 µM | Potency [2] 5.8 µM and 6.51 µM | Potency [3] 6.51 µM | Potency [4] 3.16 µM and 5.62 µM

CCOc1cc(C=O)ccc1O
inactive: max response [1] -3.19% | Potency [2] | max response [3] -13% | Potency [4]
